This is part of a sample that, as a whole, favours compounds with a hit. Of some 83,000 tested, about 20% had one in any assay.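 Cell lines were cultured in 96-well plates, exposed to a single compound concentration, and assessed for percent growth 48 hours later.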 Unmarked numbers belong to inactive results. Calls of active or inactive are those of the source. Rule for the calls: active = growth percent below 10; inactive = the rest.
What was measured:
Assay in all cases: NCI-60 one-dose screen, 48 h (100 = growth as untreated, 0 = no growth, -100 = all killed)
Conditions in all cases: 10 µM unless noted
HCT-15 colon = tested on: HCT-15 colon
HT29 colon = tested on: HT29 colon
SNB-75 CNS = tested on: SNB-75 CNS
SNB-19 CNS = tested on: SNB-19 CNS
U251 CNS = tested on: U251 CNS
SK-MEL-5 melanoma = tested on: SK-MEL-5 melanoma
UACC-62 melanoma = tested on: UACC-62 melanoma
SK-MEL-28 melanoma = tested on: SK-MEL-28 melanoma
SK-MEL-2 melanoma = tested on: SK-MEL-2 melanoma
EKVX NSCLC = tested on: EKVX NSCLC
SN12C renal = tested on: SN12C renal
UO-31 renal = tested on: UO-31 renal
TK-10 renal = tested on: TK-10 renal
ACHN renal = tested on: ACHN renal
CAKI-1 renal = tested on: CAKI-1 renal
A498 renal = tested on: A498 renal
CCRF-CEM leukemia = tested on: CCRF-CEM leukemia
MOLT-4 leukemia = tested on: MOLT-4 leukemia
LOX IMVI melanoma = tested on: LOX IMVI melanoma
PC-3 prostate = tested on: PC-3 prostate

Compound | growth (HCT-15 colon) | growth (HT29 colon) | growth (SNB-75 CNS) | growth (SNB-19 CNS) | growth (U251 CNS) | growth (SK-MEL-5 melanoma) | growth (UACC-62 melanoma) | growth (SK-MEL-28 melanoma) | growth (SK-MEL-2 melanoma) | growth (EKVX NSCLC) | growth (SN12C renal) | growth (UO-31 renal) | growth (TK-10 renal) | growth (ACHN renal) | growth (CAKI-1 renal) | growth (A498 renal) | growth (CCRF-CEM leukemia) | growth (MOLT-4 leukemia) | growth (LOX IMVI melanoma) | growth (PC-3 prostate)
COc1ccc(-c2nn(-c3ccccc3)cc2/C=C2/SC(=S)N(C)C2=O)cc1 | 74.2% | 64.6% | 33.3% | 60.7% | 8.95% (active) | 98.5% | 86% | 108% | 108% | 74.4% | 34.2% | 16% | 27.7% | -0.446% (active) | 38.5% | 96.9% | 49.6% | 81.3% | – | –
CC1(C)CC[C@]2(c3nnc(-c4ccncc4)o3)CC[C@H]3C(=CC[C@H]4[C@@]3(C)CC[C@H]3C(C)(C)C(=O)CC[C@]43C)[C@@H]2C1 | 61.1% | 50.9% | 68.3% | 74% | 62.4% | 62.4% | 54.7% | 87.5% | 97% | 80.1% | 75.2% | 51% | 97.5% | 71.3% | 58.1% | 31.6% | 52.5% | 38.7% | – | –
O=[N+]([O-])c1ccc(S(=O)(=O)N2CCN(C3=NS(=O)(=O)c4ccccc4N3c3ccccc3)CC2)cc1 | 109% | 110% | 90.2% | 101% | 101% | 90.7% | 98.2% | 135% | 61.6% | 102% | 114% | 76.8% | 118% | 99.3% | 84.6% | 105% | 125% | 94.9% | 97.2% | –
COC(=O)[C@]1(C)CCC[C@]2(C)[C@H]3C[C@H]4C(C(C)C)=C[C@]3(CC[C@H]21)[C@H]1[C@@H]4[C@@H](OCCC#N)CC[C@@H]1OCCC#N | 29.9% | 6.91% (active) | 75.6% | 52.3% | 33.3% | 26.2% | 39.5% | 61.9% | 28.8% | 29.9% | 2.29% (active) | 32.6% | 46.2% | 39.2% | 51.8% | 66.8% | 19.1% | 4.3% (active) | 59.7% | –
CSc1nnc(-c2cnn3c2NC(c2ccccc2)C3)n1-c1ccc(C(F)(F)F)cc1 (stereo not drawn) | 35.1% | 28.4% | 66.7% | 66.9% | 58% | 31.3% | 40.3% | 71.7% | 50.2% | 56% | 78.5% | 53.7% | 70.6% | 52.3% | 32% | 46.8% | 48% | 41.9% | 61.3% | –
Oc1ccc(CCn2c(O)c(/C=C3\CN=c4ccccc4=N3)sc2=S)cc1 | 35.2% | 62% | 23.2% | 82.2% | 80.3% | 88.3% | 58% | 77.5% | 91.5% | 80.8% | 47.5% | 28.9% | 30.8% | 54.3% | 34.3% | 37.3% | 7.79% (active) | 35.9% | 10.2% | –
O=C1c2cccc3cccc(c23)C(=O)N1N1C(=O)c2cccc3c(N4CCOCC4)ccc(c23)C1=O | 101% | 107% | 58.5% | 87.8% | 90.7% | 101% | 90.5% | 102% | 107% | 94.1% | 88.8% | 68.7% | 141% | 95% | 87.4% | 64.3% | 122% | 108% | 90.2% | –
Cc1nc(N2CCOCC2)sc1S(N)(=O)=O | 105% | 102% | -0.593% (active) | 102% | 92.9% | 100% | 94% | 104% | 98.6% | 101% | 94.5% | 86.5% | 90.1% | 100% | 96.9% | 93.4% | 105% | 107% | 95.8% | –
CC(C)(C)[Si](C)(C)O[C@H]1C(=O)C=CN2CC=C[C@@H]12 | 104% [100 µM] | 106% [100 µM] | 91% [100 µM] | 89.1% [100 µM] | 98.5% [100 µM] | 106% [100 µM] | 85.3% [100 µM] | 117% [100 µM] | 112% [100 µM] | 91.2% [100 µM] | 97.4% [100 µM] | 80.3% [100 µM] | 108% [100 µM] | 101% [100 µM] | 104% [100 µM] | 97.9% [100 µM] | 106% [100 µM] | 118% [100 µM] | 102% [100 µM] | –
Cc1cccnc1NC(=S)Nc1ncccc1C | 104% | 103% | 96.2% | 104% | 99.7% | 101% | 100% | 111% | 103% | 95.6% | 98.4% | 108% | 90.1% | 109% | 70.7% | 115% | 91.4% | 60.3% | – | –
O=C(/C=C/c1cn(-c2ccccc2)nc1-c1ccc([N+](=O)[O-])cc1)c1ccc(Cl)cc1 | 46.8% | 52.5% | -5.08% (active) | 52.8% | 9.68% (active) | 71.5% | 58.9% | 56.7% | 96.2% | 60.7% | 50.5% | 41.2% | 14.1% | 52.3% | 31.9% | 78.5% | – | 38% | 37.8% | –
CN1C(=O)/C(=C/c2cn(-c3ccccc3)nc2-c2ccccc2)SC1=S | 103% | 109% | 101% | 100% | 110% | 98% | 86.7% | 105% | 107% | 102% | 100% | 92.2% | 112% | 100% | 89.1% | 79.2% | 107% | 114% | – | –
COc1cc(NC(C)CCCNC(C)C)c2ncccc2c1OC (stereo not drawn) | 99.3% | 120% | 87.6% | 93% | 92% | 97.9% | 85% | 108% | – | 105% | 85.8% | 57.7% | 105% | 104% | 88.2% | 61.3% | 89.3% | 98.4% | – | 90.8%
Cc1cc2c([nH]1)CSc1cc(S(=O)(=O)c3ccccc3)c(=O)[nH]c1-2 | 17.7% [100 µM] | 10.5% [100 µM] | 20% [100 µM] | 37.4% [100 µM] | 15.5% [100 µM] | -36.7% [100 µM] (active) | 19.1% [100 µM] | 17.9% [100 µM] | 30.5% [100 µM] | 21.1% [100 µM] | 23.8% [100 µM] | 35.4% [100 µM] | 26.5% [100 µM] | 23.5% [100 µM] | 6.96% [100 µM] (active) | 51.7% [100 µM] | 19.3% [100 µM] | 32.7% [100 µM] | 12.1% [100 µM] | –
CC1=Nc2cnc(Nc3ccc(OCCN4CCCC4)cc3)nc2Nc2ccccc21 | 33.9% | 60.9% | 20.1% | 91.1% | 80.9% | 71.6% | 84.3% | 94% | 55.9% | 75.1% | 61.1% | 17.3% | 63.6% | 28.7% | 20.9% | -7.76% (active) | 86.3% | 34.5% | 52.2% | –
O=C(NNc1nccc(Nc2ccc(S(=O)(=O)Nc3ccncc3)cc2)n1)c1ccccc1 | 107% | 94.4% | 99% | 109% | 99.6% | 102% | 101% | 106% | 106% | 104% | 107% | 93.9% | 95.3% | 104% | 92.8% | 103% | 111% | 96.7% | -40.5% (active) | –
